The list is not random: actives were taken first. Their share in the collection is about 21%.
ClpP mod = qHTS Assay for Activators of ClpP | ATP-dependent Clp protease proteolytic subunit (Bacillus subtilis (strain 168)), P80244 | purified B. subtilis ClpP, FRET peptide cleavage, 20 min | Potency, µM (series often up to 57.5 µM) | 340,000 compounds, 1.9% hits; active means well fitted falling curve with a large enough effect; inconclusive means small, poorly fitted or top-dose-only effect; inactive means no such curve, though single readings can be large or run the other way; further: the source files actives as falling curves though it sought activators and does not explain the sign; nearly all actives have a fitted effect of over 65% in size
Target sequence (P80244 whole entry, looked up): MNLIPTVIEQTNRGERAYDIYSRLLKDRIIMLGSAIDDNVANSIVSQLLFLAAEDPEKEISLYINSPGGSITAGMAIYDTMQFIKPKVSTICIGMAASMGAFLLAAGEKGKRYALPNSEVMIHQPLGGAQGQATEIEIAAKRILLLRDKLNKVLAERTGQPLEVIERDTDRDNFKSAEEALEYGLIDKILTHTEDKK
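ClpP 10 microg/mL final, pH 8 Tris/KCl buffer with BSA, glycerol, Tween-20; compound pinned in; FRET-FV substrate; RT 20 min; Ex320/Em430; ΔFRET vs ADEP 5.8 microM, DMSO, no enzyme.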
IL-1B inflam inh = qHTS for Inhibitors of Inflammasome Signaling: IL-1-beta AlphaLISA Primary Screen; THP-1 LPS/ATP IL-1B secretion, AlphaLISA, 16 h; stronger effect = lower value; activity change, % at 57.5 µM; 360,000 compounds, 4.7% hits; AID 743279, 2014; in the data active means activity change below about -50%; inconclusive means mostly about -30% to -49%
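THP-1 cells pretreated 1 hr with compounds (up to 57.5 uM final), then stimulated with LPS (250 ng/mL final) plus ATP (1.25 mM final); secreted IL-1B measured by AlphaLISA after 16 hr, decreased signal indicating inhibition.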
DT40 TDP1 CPT = qHTS for Inhibitors of human tyrosyl-DNA phosphodiesterase 1 (TDP1): qHTS in cells in presence of CPT. 420,000 compounds, 12% hits. chicken DT40 Tdp1-/-;hTDP1 cells + 20 nM CPT, ATP luminescence, 48 h. AID 686979, 2013. Potency, µM (top dose mostly 46.2 µM), actives largely listed as inhibitors; further: nearly all actives have a fitted effect of over 55% in size
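Chicken DT40 Tdp1-/- cells stably complemented with human TDP1 were seeded at 400 cells/well in medium containing 20 nM camptothecin, exposed to pin-transferred compounds, and grown at 37 °C for at least 48 hr. Viability was read as ATP luminescence.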
DT40 TDP1 no CPT = qHTS for Inhibitors of human tyrosyl-DNA phosphodiesterase 1 (TDP1): qHTS in cells in absence of CPT; DT40 Tdp1-/- hTDP1 cells, no CPT, ATP luminescence, 48 h; Potency, µM (doses to about 46.2 µM), usual class: inhibitors; 420,000 compounds, 15% hits; AID 686978, 2013; further: nearly all actives have a fitted effect of over 55% in size
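Camptothecin absent (DMSO only). Human TDP1-complemented DT40 knockout cells, 400 cells/well, 37 °C for minimum 48 hr; ATP measured via CellTiter-Glo, 30 min dark incubation, luminescence.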
D3 antag = qHTS of D3 Dopamine Receptor Antagonist: qHTS; 360,000 compounds, 2.5% hits; D3R cells, DiscoveRx beta-arrestin luminescence, antagonist mode; stronger effect = lower value; max response, negative = inhibition, %; in the data active means max response below about -50%; inconclusive means no clear call, values can overlap the other calls
Target sequence (P35462 whole entry, looked up): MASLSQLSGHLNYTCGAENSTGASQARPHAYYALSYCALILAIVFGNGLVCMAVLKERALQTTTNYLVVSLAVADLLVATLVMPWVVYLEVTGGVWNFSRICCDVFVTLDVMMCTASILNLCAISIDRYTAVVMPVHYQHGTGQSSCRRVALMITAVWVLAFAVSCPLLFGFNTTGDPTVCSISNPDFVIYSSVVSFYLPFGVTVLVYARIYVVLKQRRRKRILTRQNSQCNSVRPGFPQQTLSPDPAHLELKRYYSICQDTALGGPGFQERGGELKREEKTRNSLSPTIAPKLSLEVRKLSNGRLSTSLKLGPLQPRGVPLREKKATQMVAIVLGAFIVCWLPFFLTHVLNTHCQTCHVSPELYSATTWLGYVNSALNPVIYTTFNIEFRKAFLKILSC
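Cells plated overnight at 1500 cells/well, then exposed to library compounds with dopamine controls for 90 minutes at 37 degrees C. DiscoveRx reagent added for 30–60 minutes at room temperature; luminescence read, quantitative HTS format.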
D3 ag = qHTS of D3 Dopamine Receptor Agonist: qHTS; D(3) dopamine receptor (Homo sapiens), P35462; D3R DiscoveRx beta-arrestin cells, luminescence, 90 min; max activation, %; 410,000 compounds, 0.58% hits; AID 652048, 2013; in the data active means max activation above about 30%
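Agonist-mode cell screen: cells plated at 1500/well and incubated overnight at 37 °C, then exposed to library compounds for 90 min at 37 °C. Detection reagent was added for 30–60 min at room temperature, and luminescence was read.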
Numbers stand for hits; 0 = inactive; ? = inconclusive; - = not tested or not shown. Unless noted, the call rests on the fitted dose curve; in most records, active means well fitted inhibition curve with a large enough effect; inconclusive means small, poorly fitted or top-dose-only effect; inactive means flat fitted curve, though single readings scatter.

SMILES | ClpP mod | IL-1B inflam inh | DT40 TDP1 CPT | DT40 TDP1 no CPT | D3 antag | D3 ag
COc1ccccc1N1CCN(CC(O)COc2ccc(C)cc2C)CC1 (stereo unspecified) | - | -64.7 | ? | ? | -93.8 | 0
CCCn1c(=O)c(C(=O)NCCc2ccccc2)c(O)c2ccccc21 | - | 0 | 13µM | ? | 0 | 0
OCCNc1nc(Nc2ccccc2)nc2ccccc12 | 0 | - | 10µM | 13µM | 0 | 0
CCC[C@@H](CN1CCC[C@H]1CN1C(N)=NC[C@H]1CC(C)C)N1C[C@@H](Cc2ccccc2)N(CCCC2CCCC2)C1=N | 0 | -65.5 | 10.3µM | 11.6µM | 0 | 0
O=P(COCCOCP(=O)(c1ccccc1)c1ccccc1)(c1ccccc1)c1ccccc1 | 0 | 0 | 0 | 0 | 0 | 0
Cc1ccc(Nc2ncnc3c2cnn3-c2ccc(C)cc2)cc1 | ? | - | 0 | ? | - | 0
CCCN1C(=O)S/C(=C/c2ccc(N3CCOCC3)o2)C1=O | - | -91 | 26µM | 16µM | 0 | 0
Cc1cccc(-c2nc(S(=O)(=O)c3ccc(Cl)cc3)c(N3CCCCCC3)o2)c1 | ? | - | ? | ? | - | 0
CC(OC(=O)c1ccc(CN2CCCC2=O)cc1)C(=O)Nc1ccc(Cl)cc1 (stereo unspecified) | 0 | 0 | ? | ? | 0 | 0
Cc1c(C(=O)NCc2ccc(Cl)cc2)oc2ccc3c(c12)C(=O)CC(C)(C)O3 | ? | - | ? | 15µM | - | 0
COc1cc(OC)c2ccc(=O)oc2c1C(CC(=O)N1CCCC1)c1ccc(N(C)C)cc1 (stereo unspecified) | 0 | 0 | ? | ? | 0 | 0
Cc1cc2nc(-c3ccc4c(c3)CCC4)ccn2n1 | - | ? | ? | 0 | 0 | 0
N#CC1=C(N)Oc2n[nH]c(-c3ccc(F)cc3)c2C1c1cccnc1 (stereo unspecified) | 0 | 0 | ? | 0 | 0 | 0
CCc1nc2ccc(C(=O)NCC3CCCCC3)cn2c1N(C)C(=O)c1cccc(OC)c1 | 0 | 0 | ? | ? | 0 | 0
Cc1cc(=O)c2ccccc2n1Cc1ccccc1 | - | -50 | ? | 16µM | 0 | 0
CCOC(=O)c1nc(C)nc(Sc2n[nH]c(-c3ccc(C(C)(C)C)cc3)n2)c1C | 0 | 0 | ? | 18µM | 0 | 0
CCOc1ccc(S(=O)(=O)Nc2ccc(C(=O)NCC3(N4CCCCC4)CCCCC3)cc2)cc1 | - | 0 | ? | 21µM | 0 | 0
CCC[C@@H](CN1CCC[C@H]1CN1C(N)=NC[C@@H]1Cc1ccccc1)N1C[C@@H]([C@H](C)CC)N(CCCC2CCCC2)C1=N | 0 | -96.3 | 10.3µM | 8.2µM | -97.1 | 0
CN(CCCC(=O)O)S(=O)(=O)c1ccc2c(c1)C(=O)c1cc(S(=O)(=O)N(C)CCCC(=O)O)ccc1-2 | 0 | 0 | 0 | 0 | 0 | 0
Oc1ccc(-c2csc(Nc3ncccn3)n2)c(O)c1 | - | 0 | 0 | 0 | 0 | 0
O=C(CSc1nc2ccccc2nc1Cc1ccc(Cl)cc1)N1CCCc2ccccc21 | 0 | - | 0 | 0 | - | 0
O=C(O)CCc1nn2c3ccccc3n(CCN3CCCCC3)c2nc1=O | 28µM | 0 | 0 | 0 | 0 | 0
O=C(Cn1nc(-c2ccccc2Cl)ccc1=O)Nc1ccccc1-c1ccccc1 | 14µM | 0 | ? | 18µM | 0 | 0
Cc1cccc(C(=O)NNC(=O)c2c(-c3ccccc3Cl)noc2C)c1O | - | 0 | ? | 29.1µM | 0 | 0
COc1ccc(CNCc2ccc(C)cc2)c(OC)c1 | 0 | 0 | ? | ? | 0 | 0
SMILES | ClpP mod | IL-1B inflam inh | DT40 TDP1 CPT | DT40 TDP1 no CPT | D3 antag | D3 ag
CC(C)C[C@@H]1Cc2[nH][nH]c(=O)c2[C@H](c2ccc(Cl)cc2)O1 | 0 | 0 | 0 | 0 | 0 | 0
CC(C)C(=O)Nc1cccc(-c2nc3ncccc3o2)c1 | 0 | 0 | 0 | 0 | 0 | 0
Nc1c(Cl)cc(Cl)cc1C(=O)OCC(=O)N1CCCC1 | 22µM | 0 | 0 | 0 | 0 | 0
C[C@@H]1CN([C@H](C)CO)C(=O)c2cc(Br)cnc2O[C@H]1CN(C)C(=O)Nc1ccccc1F | 0 | 0 | 0 | 0 | 0 | 0
OC(CNCc1ccco1)Cn1c2ccc(Br)cc2c2cc(Br)ccc21 (stereo unspecified) | 0 | -59 | 15µM | 18µM | 0 | 0
COc1ccc(-c2noc(-c3ccccc3C(=O)NCC3CCCO3)n2)cc1 (stereo unspecified) | - | 0 | 0 | ? | 0 | 0
CN(C)c1ccc(-c2ccc([C@H]3[C@@H]4C=CCC[C@@]4(C)C(=O)N3Cc3ccccc3)c(F)c2)cc1 | 0 | 0 | 23µM | 18µM | 0 | 0
CCCCn1c(=NC(=O)c2cc3ccccc3o2)c(C(=O)OCC)cc2c(=O)n3ccccc3nc21 | ? | - | 0 | 0 | - | 0
Cc1ccccc1OCCN1C(=O)c2ccccc2C1=O | 0 | 0 | 0 | 0 | 0 | 0
CCCOc1c(Br)cc(C(N)=O)cc1OCC | 0 | 0 | 23µM | ? | 0 | 0
Cc1nc(Nc2ccccc2O)c2oc3ccccc3c2n1 | 0 | 0 | 0 | 0 | 0 | 0
O=C(COC(=O)c1ccc([N+](=O)[O-])o1)NCCCc1ccccc1 | 0 | 0 | 0 | 0 | -51 | 0
O=C(CCCn1c(=O)c2cccn2c2ccccc21)NCc1ccccc1Br | 0 | - | ? | 16µM | - | 0
COc1ccccc1NS(=O)(=O)c1cc(NC(=O)C2CCC2)ccc1N1CCCCC1 | 0 | 0 | ? | ? | ? | 0
Cc1cccc(OCCSc2nc3c([nH]2)c(=N)ncn3Cc2ccccc2)c1 | 0 | 0 | 20.6µM | 16.4µM | 0 | 0
COc1ccc(C(C)(C)C)cc1NC(=O)c1cncc(Br)c1 | 0 | 0 | ? | 18µM | 0 | 0
O=C(Nc1ccc2nc(SCC(=O)N3CCCC3)sc2c1)c1ccccc1F | 0 | - | 16µM | 16µM | - | 0
O=C(Nc1ccccc1C(=O)N1CCN(c2cccc(Cl)c2)CC1)C1=CSCCO1 | - | 0 | 0 | 21µM | 0 | 0
COc1cccc(NC(=O)c2cc3c(=O)n4ccccc4nc3n(CC(C)C)c2=N)c1 | 0 | 0 | 6.5µM | 5.8µM | 0 | 0
CN1CCN(c2ncc3ncc(=O)n(-c4ccccc4)c3n2)CC1 | - | - | 0 | 0 | - | -
CCOC(=O)C1CCN(C(=O)c2ccc(OCC)c(OCC)c2)CC1 | 0 | 0 | ? | 0 | 0 | 0
